Measured values published in PubChem BioAssay (NCATS).
Where “and” joins values, the source holds several entries; their conditions need not be identical. Equal entries are not always repeated. Inconclusive results are not listed. Calls of active or inactive are those of the source. Unless noted, the call rests on the fitted dose curve; in most records, active means well fitted curve in the direction sought with a large enough effect; inconclusive means small, poorly fitted or top-dose-only effect, or another doubt; inactive means no such curve, though single readings can be large; an effect the other way counts as inactive or inconclusive.

Experiments:
[1] = qHTS Assay for Identification of Small Molecule Agonists for Thrombopoietin (TPO) Signaling Pathway (AID 917); further: potency means the concentration at half of the fitted maximal effect
How it was run: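 We measured Glycoprotein IIb promoter–luciferase output in IL-3-starved Ba/F3 murine cells expressing the human TPO receptor after 24 hrs at 37 C with compounds and 26 pM TPO.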

[2] = target: Muscarinic acetylcholine receptor M1 (Rattus norvegicus) (UniProt P08482); experiment: qHTS Assay for Antagonists of Acetylcholine Muscarinic M1 Receptor: Kinetic Measurement of Intracellular Calcium Response (AID 943); further: nearly all actives have a fitted effect of over 75% in size; further: potency means the concentration at half of the fitted maximal effect
How it was run: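 CHO cells stably expressing rat M1 were loaded with no-wash Fluo-4 dye for 1 h at 37C, pre-incubated 10 min with compound, then challenged with EC80 carbachol (100 nM final); kinetic calcium read 4 min, peak/basal ratio.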

[3] = target: Muscarinic acetylcholine receptor M1 (Rattus norvegicus) (UniProt P08482); experiment: qHTS Assay for Antagonists of Acetylcholine Muscarinic M1 Receptor: Measurement of IP-One Response (AID 944); further: nearly all actives have a fitted effect of over 75% in size; further: potency means the concentration at half of the fitted maximal effect
How it was run: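 CHO cells expressing rat M1 receptor, recovered overnight, were pre-incubated 10 min with compound, then stimulated 30 min with carbachol at EC80 (200 nM) in LiCl-containing buffer, pH 7.4. IP1 accumulation was read by HTRF (620/665 nm).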

[4] = target: Pyruvate kinase (Leishmania mexicana) (UniProt Q27686); experiment: qHTS Validation Assay for Inhibitors of Leishmania Mexicana Pyruvate Kinase (AID 945); further: potency means the concentration at half of the fitted maximal effect
How it was run: (§1)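 An endpoint luciferase assay: 0.2 nM LmPYK E451W turns over 0.5 mM PEP with 0.1 mM ADP for 1 h at room temperature, pH 7.2, before PKLight addition. Values are normalized to DMSO-only wells.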

[5] = target: Pyruvate kinase PKM (Homo sapiens) (UniProt P14618); experiment: qHTS Assay for Activators of Human Muscle Pyruvate Kinase (AID 954; active means well fitted curve in the direction sought with a large enough effect, not every such curve was filed as active;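 further: 0% = uninhibited enzyme and -100% = no enzyme or full thiadiazolimine inhibition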)
How it was run: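 Enzyme was run at intermediate activity so both inhibitors and activators could be detected. ATP formed from ADP and PEP by 0.1 nM human PKM2 during a 1 h room-temperature incubation was quantified by coupled luciferase luminescence.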

[6] = qHTS Assay for Identification of Small Molecule Agonists for Hypoxia Response Element Signaling Pathway (AID 914; active means well fitted activation curve with a large enough effect in the signal ratio, with a control signal flat, not every such curve was filed as active; the % refers to the signal ratio; further: % of control where 0% means no effect); conditions: ME-180 (cervical carcinoma) HRE-bla reporter, beta-lactamase ratio, CoCl2, 17 h; active compounds read high
How it was run: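 In Opti-MEM containing 0.5% dialyzed FBS and 10 mM HEPES, ME-180 HRE-bla cells received a compound titration and EC50 CoCl2. They were incubated 17 hours, then CCF4-loaded 2.5 hours at room temperature before ratio reading.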

[7] = Cell Viability - LYMP2-001 (AID 921);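 further: cells exposed to compound for 24 h at 37 °C; nearly all actives have a fitted effect of over 70% in size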; further: potency means the concentration at half of the fitted maximal effect
How it was run: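 qHTS, 1536-well; lymphoblastoid cells, 24 hr compound, 37 C; ATP by CellTiter-Glo, 30 min RT; luminescence; Hill-fit AC50.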

[8] = MultiTox-Fluor Cytotoxicity Assay - LYMP1-001 - Dead Cells (AID 946); further: potency means the concentration at half of the fitted maximal effect
How it was run: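 In this qHTS, 15 uM tetraoctylammonium bromide defined 100% and DMSO defined basal activity. Lymphoblastoid cells (LYMP1-001, 2500 per well) received compound for 16 hr at 37 C before a fluorogenic dead-cell substrate readout at 485/520 nm.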

[9] = MultiTox-Fluor Cytotoxicity Assay - LYMP1-001 - Live Cells (AID 947); further: potency means the concentration at half of the fitted maximal effect
[10] = Cell Viability - LYMP1-002 - Assay at 16 hr (AID 948); further: potency means the concentration at half of the fitted maximal effect
How it was run: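 Acute cytotoxicity is scored as a concentration-dependent fall in intracellular ATP in a human lymphoblastoid line (LYMP1-002) after 16 hr compound exposure at 37 C, measured by luciferase luminescence.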

[11] = MultiTox-Fluor Cytotoxicity Assay - LYMP1-002 - Live Cells (AID 955); further: potency means the concentration at half of the fitted maximal effect
How it was run: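 Human lymphoblastoid LYMP1-002 cells, 2500/well in complete medium, rested 5 hr at 37 C, then exposed to compounds for 16 hr at 37 C. Live-cell protease cleavage of GF-AFC read by fluorescence (Ex/Em 405/510) after 60 min at room temperature; AC50 from Hill fits.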

[12] = MultiTox-Fluor Cytotoxicity Assay - LYMP1-002 - Dead Cells (AID 960); further: nearly all actives have a fitted effect of over 60% in size; further: potency means the concentration at half of the fitted maximal effect
How it was run: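 Human lymphoblastoid cells (LYMP1-002), 2500/well in complete medium, were exposed to compounds for 16 hr at 37 C. Dead-cell protease activity was read as bis-AAF-R110 fluorescence (Ex/Em 485/520), normalized to DMSO and 15 uM tetraoctylammonium bromide; AC50 from Hill fits.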

[13] = MultiTox-Fluor Cytotoxicity Assay - LYMP1-003 - Dead Cells (AID 961); further: nearly all actives have a fitted effect of over 70% in size; further: potency means the concentration at half of the fitted maximal effect
How it was run: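 Acute toxicity is scored as increased dead-cell protease activity in human lymphoblastoid LYMP1-003 cells after 16 h compound exposure in complete culture medium. Activity is normalized to DMSO basal and 15 uM tetraoctylammonium bromide as full response.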

[14] = qHTS Assay for Identification of Small Molecule Antagonists for Thrombopoietin (TPO) Signaling Pathway (AID 918); conditions: TPO-dependent cell signaling reporter, antagonist mode; further: potency means the concentration at half of the fitted maximal effect; nearly all actives have a fitted effect of over 60% in size
How it was run: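 Murine Ba/F3 cells stably expressing human TPO receptor and a Glycoprotein IIb promoter–luciferase reporter were IL-3-starved overnight, treated with compounds plus TPO (26 pM final, its EC50) for 24 hrs at 37 C, then read by luminescence.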

[15] = target: Pyruvate kinase PKM (Homo sapiens) (UniProt P14618); experiment: qHTS Assay for Inhibitors of Human Muscle Pyruvate Kinase (AID 958)
How it was run: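 Human PKM2 activity is measured as ATP generation, detected by luciferase-coupled luminescence. The enzyme (0.1 nM) acts on 0.5 mM PEP and 0.1 mM ADP for 1 h at ambient temperature; data are normalized to uninhibited and full-inhibition wells.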

[16] = target: Pyruvate kinase (Leishmania mexicana) (UniProt Q27686); experiment: qHTS Validation Assay for Activators of Leishmania Mexicana Pyruvate Kinase (AID 959)
How it was run: as §1

Sequence of Muscarinic acetylcholine receptor M1 (Rattus norvegicus) (P08482 whole entry, looked up): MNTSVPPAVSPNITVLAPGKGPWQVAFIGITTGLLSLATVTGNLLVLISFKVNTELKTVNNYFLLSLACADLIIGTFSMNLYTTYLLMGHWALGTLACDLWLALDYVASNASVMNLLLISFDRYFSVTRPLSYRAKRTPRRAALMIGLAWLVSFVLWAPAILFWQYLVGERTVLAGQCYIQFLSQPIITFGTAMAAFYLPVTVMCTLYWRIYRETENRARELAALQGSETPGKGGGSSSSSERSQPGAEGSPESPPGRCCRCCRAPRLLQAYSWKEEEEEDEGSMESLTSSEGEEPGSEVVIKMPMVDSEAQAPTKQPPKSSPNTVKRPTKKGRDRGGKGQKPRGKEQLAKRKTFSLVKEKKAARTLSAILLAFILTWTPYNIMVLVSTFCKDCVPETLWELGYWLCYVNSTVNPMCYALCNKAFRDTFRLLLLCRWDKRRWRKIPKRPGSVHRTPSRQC
Sequence of Pyruvate kinase (Leishmania mexicana) (Q27686 2-499 E452W): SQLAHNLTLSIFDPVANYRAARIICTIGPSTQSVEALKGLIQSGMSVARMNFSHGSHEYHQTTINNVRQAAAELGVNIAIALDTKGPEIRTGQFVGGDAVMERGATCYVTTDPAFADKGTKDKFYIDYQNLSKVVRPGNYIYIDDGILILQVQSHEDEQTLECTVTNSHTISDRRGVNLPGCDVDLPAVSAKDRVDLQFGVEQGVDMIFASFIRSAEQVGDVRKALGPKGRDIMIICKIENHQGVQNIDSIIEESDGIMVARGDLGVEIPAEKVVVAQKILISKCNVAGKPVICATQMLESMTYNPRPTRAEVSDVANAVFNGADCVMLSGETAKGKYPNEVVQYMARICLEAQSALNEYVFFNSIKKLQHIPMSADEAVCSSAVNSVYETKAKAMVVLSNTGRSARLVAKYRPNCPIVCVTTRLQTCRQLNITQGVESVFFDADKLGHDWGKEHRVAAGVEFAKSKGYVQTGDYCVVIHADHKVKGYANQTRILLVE
Sequence of Pyruvate kinase PKM (Homo sapiens) (P14618 whole entry, looked up): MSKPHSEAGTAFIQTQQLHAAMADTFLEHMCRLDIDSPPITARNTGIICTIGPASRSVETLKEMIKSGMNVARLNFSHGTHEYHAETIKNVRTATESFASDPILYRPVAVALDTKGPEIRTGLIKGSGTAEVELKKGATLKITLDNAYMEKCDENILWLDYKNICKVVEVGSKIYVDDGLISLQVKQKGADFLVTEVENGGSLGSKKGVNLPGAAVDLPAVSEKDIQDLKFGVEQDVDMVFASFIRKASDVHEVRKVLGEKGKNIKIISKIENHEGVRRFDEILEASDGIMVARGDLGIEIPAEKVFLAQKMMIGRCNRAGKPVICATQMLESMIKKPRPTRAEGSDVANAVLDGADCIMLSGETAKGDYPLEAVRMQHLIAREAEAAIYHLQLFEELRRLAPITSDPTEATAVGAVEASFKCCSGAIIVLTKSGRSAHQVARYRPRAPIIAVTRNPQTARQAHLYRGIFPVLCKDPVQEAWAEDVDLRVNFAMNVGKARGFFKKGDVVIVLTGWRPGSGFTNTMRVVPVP

O=S(=O)(c1cccc2c(I)cccc12)N1CCCNCC1
inactive: Potency [1] | Potency [2] | Potency [3] | Potency [4] | outcome [5]

CN(C)c1nc2c(Br)c(Br)c(Br)c(Br)c2[nH]1
inactive: Potency [2] | Potency [3] | Potency [4] | outcome [5]
active: Potency [1] 1260 nM

CN1[C@@H]2CC[C@H]1CC(OC(c1ccccc1)c1ccccc1)C2 (some centres not stated)
inactive: activation [6] 14.9% and 19% | Potency [1] | Potency [4] | outcome [5]

C=C[C@H]1CN2CC[C@@H]1C[C@@H]2[C@@H](O)c1ccnc2ccc(OC)cc12
inactive: Potency [1] | Potency [3] | Potency [4] | outcome [5]

O=C(c1cc(O)c(O)c([N+](=O)[O-])c1)c1ccccc1F
inactive: Potency [1] | Potency [2] | Potency [3] | Potency [4] | outcome [5]

N=C(N)SCCc1ccc(CCSC(=N)N)cc1
inactive: Potency [1] | Potency [2] | Potency [3] | Potency [4] | outcome [5]

CN(C)c1nc(N)c(C(=O)N=C(N)N)nc1Cl
inactive: Potency [1] | Potency [3] | Potency [4] | outcome [5]

C[N+](C)(CCCCCC[N+](C)(C)CCCN1C(=O)c2cccc3cccc(c23)C1=O)CCCN1C(=O)c2cccc3cccc(c23)C1=O
inactive: Potency [1] | Potency [4] | outcome [5]
active: Potency [2] 398 nM | Potency [3] 398 nM

c1ccc(-c2ccccn2)nc1
inactive: Potency [1] | Potency [2] | Potency [3] | Potency [4] | outcome [5]

O=C(O)CC[C@@H](C(=O)O)N1C(=O)c2ccccc2C1=O
active: Potency [2] 25.1 nM
inactive: Potency [1] | Potency [3] | Potency [4] | outcome [5]

NCCCCCCCCCCN
inactive: Potency [1] | Potency [3] | Potency [4] | outcome [5]

CN1CCc2ccccc2Cc2[nH]c3ccccc3c2CC1
active: Potency [3] 15800 nM
inactive: Potency [1] | Potency [4] | outcome [5]

O=c1[nH]c2ccccc2n1CCCN1CCN(C(c2ccccc2)c2ccccc2)CC1
active: Potency [2] 5010 nM | Potency [3] 15800 nM
inactive: Potency [1] | Potency [4] | outcome [5]

Cn1c(=O)c2[nH]c(-c3ccccc3)nc2n(C)c1=O
inactive: Potency [1] | Potency [3] | Potency [4] | outcome [5]

N[C@@H](CC(=O)O)C(=O)O
inactive: Potency [1] | Potency [2] | Potency [3] | Potency [4] | outcome [5]

CC(C)Cc1ccc([C@H](C)C(=O)O)cc1
inactive: Potency [1] | Potency [4] | outcome [5]

NO
inactive: Potency [1] | Potency [3] | Potency [4] | outcome [5]

CCCOC(=O)c1ccc(O)cc1
inactive: Potency [7] | Potency [8] | Potency [9] | Potency [10] | Potency [11] | Potency [12] | Potency [13]

CC1(C)S[C@@H]2[C@H](NC(=O)[C@H](N)c3ccccc3)C(=O)N2[C@H]1C(=O)O
inactive: Potency [7] | Potency [8] | Potency [9] | Potency [10] | Potency [11] | Potency [12] | Potency [13]

c1ccc2sc(SSc3nc4ccccc4s3)nc2c1
inactive: Potency [7] | Potency [8] | Potency [9] | Potency [10] | Potency [11] | Potency [12] | Potency [13]

CN(C)c1ccc(N=NS(=O)(=O)O)cc1
inactive: Potency [7] | Potency [8] | Potency [9] | Potency [10] | Potency [11] | Potency [12] | Potency [13]

Brc1c(Br)c(Br)c2n[nH]nc2c1Br
inactive: Potency [2] | Potency [3] | Potency [4] | outcome [5]

CN(C)c1ccc(C(=C2C=CC(=[N+](C)C)C=C2)c2ccccc2)cc1
active: Potency [7] 199 nM | Potency [8] 501 nM | Potency [9] 1000 nM | Potency [10] 1580 nM | Potency [11] 1580 nM | Potency [12] 1580 nM | Potency [13] 2000 nM

NC[C@@H]1O[C@H](C23CC4CC(CC(C4)C2)C3)Cc2c1ccc(O)c2O
inactive: Potency [2] | Potency [3] | Potency [4] | outcome [5]
active: Potency [14] 10000 nM

Nc1ccc([N+](=O)[O-])cc1O
inactive: Potency [7] | Potency [8] | Potency [9] | Potency [10] | Potency [11] | Potency [12] | Potency [13]

COC1=C(OC)C(=O)c2ccccc2C1=O
inactive: Potency [4] | outcome [5]
active: Potency [14] 3980 nM

COc1cc(/C=C/C(=O)CC(=O)/C=C/c2ccc(O)c(OC)c2)ccc1O
inactive: Potency [9]
active: Potency [7] 20000 nM | Potency [8] 50100 nM | Potency [10] 50100 nM | Potency [13] 50100 nM

Nc1nc2ccc([N+](=O)[O-])cc2s1
inactive: Potency [7] | Potency [8] | Potency [9] | Potency [10] | Potency [11] | Potency [12] | Potency [13]

N#C/C(=C\c1c[nH]c2ccccc12)C(=O)c1ccc(O)c(O)c1
inactive: Potency [2] | Potency [3] | Potency [4] | outcome [5]

CNCC[C@H](Oc1ccc(C(F)(F)F)cc1)c1ccccc1
inactive: Potency [4] | outcome [5]

C[C@@H](NC(=O)/C(C#N)=C/c1ccc(O)c(O)c1)c1ccccc1
inactive: Potency [2] | Potency [3] | Potency [4] | outcome [5]

CCCCCCCCCCCCCCCCCC(=O)O
inactive: Potency [7] | Potency [8] | Potency [9] | Potency [10] | Potency [11] | Potency [12] | Potency [13]

CN1CCC[C@H]1c1cccnc1
inactive: Potency [7] | Potency [8] | Potency [9] | Potency [10] | Potency [11] | Potency [12] | Potency [13]

Ic1ccc(N2CCN(Cc3c[nH]c4ncccc34)CC2)cc1
inactive: Potency [4] | outcome [5]

COc1ccc(/C=C/C(=O)Nc2ccccc2C(=O)O)cc1OC
active: Potency [4] 12600 nM | Potency [15] 20000 nM
inactive: Potency [3] | outcome [5] | Potency [16]

C#C[C@]1(O)CC[C@H]2[C@@H]3CCc4cc(O)ccc4[C@H]3CC[C@@]21C
inactive: Potency [7] | Potency [9] | Potency [10] | Potency [11]

NCCNC(=O)c1ncsc1-c1cccc(F)c1
inactive: Potency [3] | Potency [4] | outcome [5]

N#C/C(=C\c1ccc(O)c(O)c1)C(=O)NCCCc1ccccc1
inactive: Potency [2] | Potency [4] | outcome [5]

COc1cc(OC)c(/C=C2/C(=O)Nc3ccccc32)c(OC)c1
inactive: Potency [4] | outcome [5]

O=C(O)/C=C\C(=O)O
inactive: Potency [7] | Potency [8] | Potency [9] | Potency [10] | Potency [11] | Potency [12] | Potency [13]

Nc1ccc(O)c([N+](=O)[O-])c1
inactive: Potency [7] | Potency [8] | Potency [9] | Potency [10] | Potency [11] | Potency [13]

N#C/C(=C\c1ccc(O)c(O)c1)C(=O)c1ccc(O)c(O)c1
inactive: Potency [2] | Potency [4] | outcome [5]

O=c1cc(-c2ccccc2)oc2ccccc12
inactive: Potency [7] | Potency [8] | Potency [9] | Potency [10] | Potency [11] | Potency [12] | Potency [13]

CCN1/C(=C/C(C)=O)Sc2ccc(OC)cc21
inactive: Potency [2] | Potency [3] | Potency [4] | outcome [5]
